# ChEMBL document CHEMBL4808148, “HDAC6 screening dataset using tau-based substrate in an enzymatic assay yields selective inhibitors and activators” (2021)
# Hit rate of the full screen: of about 5,600 compounds, about 390 (7%) showed an effect of 50% or more. The sample as a whole holds a higher share of strong results than the screen did.
# Target: T1, Protein deacetylase HDAC6 (Homo sapiens) (UniProt Q9UBN7)
# T1 sequence (whole entry): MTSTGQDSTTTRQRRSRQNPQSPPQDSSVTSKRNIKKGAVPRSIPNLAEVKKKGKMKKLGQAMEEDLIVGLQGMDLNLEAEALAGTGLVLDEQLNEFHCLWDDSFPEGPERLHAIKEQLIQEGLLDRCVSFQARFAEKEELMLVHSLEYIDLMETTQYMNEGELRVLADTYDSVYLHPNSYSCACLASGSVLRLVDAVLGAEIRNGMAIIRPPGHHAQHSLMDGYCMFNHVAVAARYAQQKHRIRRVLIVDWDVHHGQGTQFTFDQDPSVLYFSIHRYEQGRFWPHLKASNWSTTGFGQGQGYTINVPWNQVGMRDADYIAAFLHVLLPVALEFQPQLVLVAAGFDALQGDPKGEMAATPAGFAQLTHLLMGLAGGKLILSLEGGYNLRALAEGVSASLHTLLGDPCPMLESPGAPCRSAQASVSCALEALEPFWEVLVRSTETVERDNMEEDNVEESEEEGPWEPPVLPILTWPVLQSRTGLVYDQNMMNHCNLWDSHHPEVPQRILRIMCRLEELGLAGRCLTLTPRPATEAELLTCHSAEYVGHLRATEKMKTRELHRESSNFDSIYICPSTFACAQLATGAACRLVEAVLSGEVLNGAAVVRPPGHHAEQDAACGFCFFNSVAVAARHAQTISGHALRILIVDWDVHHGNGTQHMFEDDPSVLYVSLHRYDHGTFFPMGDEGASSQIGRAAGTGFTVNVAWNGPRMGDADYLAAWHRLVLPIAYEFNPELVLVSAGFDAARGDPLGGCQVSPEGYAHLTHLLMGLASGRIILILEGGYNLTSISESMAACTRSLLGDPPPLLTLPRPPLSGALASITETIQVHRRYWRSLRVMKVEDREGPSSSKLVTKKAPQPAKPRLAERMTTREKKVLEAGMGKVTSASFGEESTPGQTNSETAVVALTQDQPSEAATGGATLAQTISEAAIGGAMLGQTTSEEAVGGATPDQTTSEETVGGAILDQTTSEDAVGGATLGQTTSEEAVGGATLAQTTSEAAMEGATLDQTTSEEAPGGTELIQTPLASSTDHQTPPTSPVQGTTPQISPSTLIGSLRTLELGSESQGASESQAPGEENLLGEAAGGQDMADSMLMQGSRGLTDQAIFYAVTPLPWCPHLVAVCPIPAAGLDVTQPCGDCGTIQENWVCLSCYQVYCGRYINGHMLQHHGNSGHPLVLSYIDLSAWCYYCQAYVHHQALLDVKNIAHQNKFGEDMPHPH
# Settings: at 10 µM
row,SMILES,inhibition [%]
1,Nc1ncnc(Nc2ccc(Cl)cc2)n1,74.5
2,COc1ccc(-c2cc(=O)c3c(O)cc(O[C@@H]4O[C@H](CO[C@@H]5O[C@@H](C)[C@H](O)[C@@H](O)[C@H]5O)[C@@H](O)[C@H](O)[C@H]4O)cc3o2)cc1O,30.2
3,N[C@H]1CCN(O)C1=O,-4.15
4,CCCCc1nn(-c2ccccc2C(F)(F)F)c(=O)n1Cc1ccc(-c2ccccc2S(=O)(=O)NC(=O)c2sccc2C)cc1,30.6
5,CC(C)NC(=O)N1CC[C@H](NC2=Nc3cc(F)ccc3N(CC(F)F)c3ccc(Cl)cc32)C1,29.2
6,Clc1ccc2c(NCCNc3ccnc4cc(Cl)ccc34)ccnc2c1,14.9
7,COc1ccc(-c2nc(N3CCOCC3)c3sc(CN(C)c4ncc(C(=O)NO)cn4)cc3n2)cn1,98
8,Nc1ccc(/N=N/c2ccccc2)c(N)n1,102
9,Cn1cc(-c2ccncc2)c(-c2ccc(OCc3ccc4ccccc4n3)cc2)n1,4.18
10,COc1ccc(-c2cc(=O)c3c(OC)c(OC)c(OC)c(OC)c3o2)cc1,44.4
11,CCCCC(=O)NCCc1c(Cc2ccccc2)[nH]c2ccccc12,-8.08
12,C[C@@H](CN1CCC(n2c(=O)[nH]c3cc(Cl)ccc32)CC1)NC(=O)c1ccc2ccccc2c1,8.37
13,CCCCCCCCCCCCCCC[C@@H](O)[C@@H](N)CO,26
14,Cc1ncc(C[n+]2csc(CCO)c2C)c(N)n1,53
15,CCOC(=O)COc1ccc2c(=O)cc(-c3ccccc3)oc2c1,46.4
16,O=C(CN1CCN(C(=O)c2ccco2)CC1)Nc1cc(C(F)(F)F)ccc1Cl,18.3
17,O=C(Nc1ccc(O)cc1)c1ccccc1O,85.3
18,Nc1cc(Cl)c(N=C2NCCN2)c(Cl)c1,15.3
19,COc1ccc2[nH]c([S+]([O-])Cc3ncc(C)c(OC)c3C)nc2c1 (stereo not drawn),16.1
20,N[C@@]1(C(=O)O)CC[C@H]2[C@H](C(=O)O)[C@H]21,5.51
21,C[C@]1(O)C[C@@H](c2nc(-c3ccc4ccc(-c5ccccc5)nc4c3)c3c(N)nccn32)C1,29.4
22,Cc1ccc(S(N)(=O)=O)cc1,-0.54
23,Nc1sc2c(c1C(=O)c1ccc(Cl)cc1)CCCC2,31.2

row,SMILES,inhibition [%]
1,O=C(Nc1cc2cc[nH]c2cn1)c1ccccc1,105
2,OCCNCCCOc1cccc(Cl)c1Cl,15.6
3,Clc1ccc(CCCOCCCN2CCCCC2)cc1,4.84
4,COCCNC(=O)Cn1cnc([N+](=O)[O-])n1,6.28
5,Cc1cc(C)c2c(c1)[C@@H](N(Cc1cc(C(F)(F)F)cc(C(F)(F)F)c1)c1nnn(C)n1)CCCN2C[C@H]1CC[C@H](C(=O)O)CC1,4.11
6,CSc1ccc2c(c1)N(CCC1CCCCN1C)c1ccccc1S2 (stereo not drawn),21.9
7,C=CCNc1nc(NCC=C)nc(N2CCN(C(c3ccc(F)cc3)c3ccc(F)cc3)CC2)n1,-4.35
8,COc1ccc(/C=C\c2cc(OC)c(OC)c(OC)c2)cc1O,14.7
9,O=C(Nc1cccc2cccnc12)c1ccc(N2C(=O)[C@@H]3[C@H](C2=O)[C@@H]2C=C[C@H]3C2)cc1,56.2
10,C=CC(=O)Nc1cc2c(Nc3ccc(F)c(Cl)c3)ncnc2cc1OCCCN1CCOCC1,9.13
11,O=C(O)c1ccccc1Nc1cccc(OCc2ccc3ccccc3n2)c1,14.8
12,CN1CCN(CC/C=C2/c3ccccc3Sc3ccc(S(=O)(=O)N(C)C)cc32)CC1,30.4
13,O=c1c(O[C@@H]2O[C@H](CO)[C@H](O)[C@H](O)[C@H]2O)c(-c2ccc(O)c(O)c2)oc2cc(O)cc(O)c12,28.9
14,CCc1cc(-c2[nH]nc(C)c2-c2ccc3c(c2)OCCO3)c(O)cc1O,8.29
15,O=C(O)c1cc2ccccc2s1,36
16,O=C(NC1Cc2ccccc2N(C[C@@H](O)CO)C1=O)c1cc2cc(Cl)sc2[nH]1 (stereo partly drawn),-2.31
17,COC(=O)/C=C/c1cccc(N(Cc2ccc(-c3ccc(N(C)C)cc3)cc2)C(=O)C2CCCCC2)c1,-3.18
18,CC(C)N(CCC(=O)c1ccc2ccccc2c1)Cc1ccccc1,59.8
19,COC(=O)c1cnn(-c2ccc(F)cc2F)c1/C=N/NC(=S)NC(C)(C)C,0.12
20,COc1cnc(-n2cnc(C)n2)c2[nH]cc(C(=O)C(=O)N3CCN(C(=O)c4ccccc4)CC3)c12,12.8
21,N=C(Nc1ccc(I)cc1)NC1C2CC3CC(C2)CC1C3 (stereo not drawn),1.97
22,N[C@H](C(=O)O)c1ccc(O)cc1,4.75
23,c1ccc(-c2n[nH]c3c2oc2ccccc23)cc1,95

row,SMILES,inhibition [%]
1,O=C1NC(=O)c2cc(Nc3ccc(F)cc3)c(Nc3ccc(F)cc3)cc21,41.3
2,COc1cc(OC)c2c(=O)[nH]c(-c3cc(C)c(OCCO)c(C)c3)nc2c1,80.1
3,O=C(c1cccc(Br)c1)N1CCC(N2CCCC2)CC1,1.11
4,Cc1ccc([C@@H]2O[C@H](CO)[C@@H](O)[C@H](O)[C@H]2O)cc1Cc1ccc(-c2ccc(F)cc2)s1,-5.59
5,Cn1c(=O)c2c(ncn2CCOC(=O)C(C)(C)Oc2ccc(Cl)cc2)n(C)c1=O,23.6
6,CCO[C@@H](Cc1ccc(OCCc2ccc(OS(C)(=O)=O)cc2)cc1)C(=O)O,-7.27
7,CC(=O)Nc1ccc(C(=O)Nc2ccccc2N)cc1,-0.35
8,Nc1nncs1,6.15
9,Nc1nccc2c1ncn2[C@@H]1O[C@H](CO)C(O)C1O (stereo partly drawn),11
10,O=c1cc(N2CCOCC2)oc2c(-c3ccccc3)cccc12,1.23
11,O=c1sn(-c2cccc3ccccc23)c(=O)n1Cc1ccccc1,83.4
12,O=C(O)C1CCCN(CCC=C(c2ccccc2)c2ccccc2)C1 (stereo not drawn),18.1
13,Cc1ccc(Sc2ccccc2N2CCNCC2)c(C)c1,-7.14
14,C[C@@H]1C(=O)O[C@H]2[C@H](O)C34C5C[C@@H](C(C)(C)C)[C@]36[C@@H](OC(=O)[C@@H]6O)O[C@@]4(C(=O)O5)[C@@]12O (stereo partly drawn),21
15,CC(C)Oc1ccc2c(=O)c3cc(C(=O)O)ccc3oc2c1,87.4
16,O=C(CCCCCCNC(=O)c1cnc(N(c2ccccc2)c2ccccc2)nc1)NO,101
17,CN(C)CCN1C(=O)c2cccc3cc(N)cc(c23)C1=O,24.8
18,CCOC(=O)C1=C(C)NC(c2ccccc2)=C(C(=O)OCc2ccc([N+](=O)[O-])cc2)C1C#Cc1ccccc1 (stereo not drawn),-2.41
19,NC(=O)NC1NC(=O)NC1=O (stereo not drawn),1.79
20,Cc1nc(Nc2ncc(C(=O)Nc3c(C)cccc3Cl)s2)cc(N2CCN(CCO)CC2)n1,21.2
21,Nc1nc(OCC2CCCCC2)c2nc[nH]c2n1,33.5
22,O=c1cc(-c2ccccc2)oc2cc(O)cc(O)c12,101
23,Cn1c(NCCN(CCO)CCCc2ccc([N+](=O)[O-])cc2)cc(=O)n(C)c1=O,7.31

row,SMILES,inhibition [%]
1,C[C@@H]1O[C@@H](O[C@H]2[C@H](Oc3cc(O)c4c(c3)O[C@H](c3ccc(O)cc3)CC4=O)O[C@H](CO)[C@@H](O)[C@@H]2O)[C@H](O)[C@H](O)[C@H]1O,11.8
2,c1ccc(Cn2c(-c3ccc(OC[C@H](C4CCNCC4)n4c(-c5ccccc5)nc5ccccc54)cc3)nc3ccccc32)cc1,5.68
3,COc1ccc(-n2c(C)c([N+](=O)[O-])c3ccc(O)cc32)cc1,12.7
4,CCCc1cc(C)[nH]c(=O)c1CNC(=O)c1cc(-c2ccc(N3CCN(C(C)C)CC3)nc2)cc2c1cnn2C(C)C,8.48
5,CO/N=C(/C(=O)N[C@@H]1C(=O)N2C(C(=O)O)=C(CSc3nc(=O)c(O)nn3C)CS[C@H]12)c1csc(N)n1,-3.44
6,O=C(NC1CCC1)c1ccc(C#Cc2cccc(F)c2)nc1,53.6
7,Nc1cccc(-c2cc3c(Oc4cccc(O)c4)ncnc3[nH]2)c1,55.1
8,Cc1ccc(-c2ccc(C)cn2)nc1,100
9,CC[C@@H]1CN2C(=O)N(C)c3nc(-c4ccccc4)[nH]c3C2=N1,-3.85
10,CCOc1nc2cccc(C(=O)O)c2n1Cc1ccc(-c2ccccc2-c2nnn[nH]2)cc1,-9.37
11,O=C(O)CCCCCCCCC(=O)O,0.61
12,CC(C)C[C@H](NC(=O)[C@@H](COC(C)(C)C)NC(=O)[C@H](Cc1ccc(O)cc1)NC(=O)[C@H](CO)NC(=O)[C@H](Cc1c[nH]c2ccccc12)NC(=O)[C@H](Cc1cnc[nH]1)NC(=O)[C@@H]1CCC(=O)N1)C(=O)N[C@@H](CCCNC(=N)N)C(=O)N1CCC[C@H]1C(=O)NNC(N)=O,7.12
13,COc1ccc(/C=C/C(=O)Nc2ccccc2C(=O)O)cc1OC,40.8
14,COc1ccccc1CC(=N)N1C[C@@H]2C(=O)CCC(c3ccccc3)(c3ccccc3)[C@@H]2C1,5.85
15,S=C(NCCc1ccccn1)Nc1ccc(Br)cn1,8.48
16,Cc1cc(Cn2cnc3c2C[C@@H](C(=O)O)N(C(=O)C(c2ccccc2)c2ccccc2)C3)ccc1N(C)C,17.5
17,COc1ccc(C(=O)/C(Cc2cc(OC)c(OC)c(OC)c2)=C(\C(=O)O)c2ccc3c(c2)OCO3)cc1,26.5
18,CN(C)C(=N)NCCC[C@H](N)C(=O)O,23.2
19,Nc1ncnc2c1ncn2[C@@H]1O[C@H](CO)C[C@H]1O,-9.63
20,Oc1nc(O)c2nc(O)[nH]c2n1,12.1
21,O=C(Nc1cccc2cccnc12)c1ccc(N2C(=O)[C@@H]3[C@H](C2=O)[C@H]2C=C[C@@H]3C2)cc1,-1.4
22,O=C(CCCCCCC(=O)Nc1cccnc1)NO,100
23,O=C(O)[C@@H](S)[C@@H](S)C(=O)O,28.7

row,SMILES,inhibition [%]
1,Cc1cc(NC(=O)Nc2ccc(F)c(F)c2)n(-c2ccccc2)n1,23.6
2,Fc1ccc(-c2c3cccc(C(F)(F)F)c3nn2Cc2ccc(F)cc2Cl)cc1,2.87
3,O=C(O)c1ccc2nc(-c3cc(Cl)cc(Cl)c3)oc2c1,76.5
4,O=C(O)c1cc(-c2ccccc2)nc2ccccc12,16.3
5,CCCC(=O)O[C@]1(C(=O)CO)CCC2[C@@H]3CCC4=CC(=O)CC[C@]4(C)C3[C@@H](O)C[C@@]21C (stereo partly drawn),13.5
6,O=C(O)c1cc(-c2ccc(F)cc2F)ccc1O,60.9
7,COc1cccc(CCc2ccccc2OCC[C@@H]2C[C@@H](O)CN2C)c1,12.1
8,CC(N)(C(=O)O)c1ccc(-c2nnn[nH]2)cc1 (stereo not drawn),-2
9,c1ccc2cc(C3=NCCN3)ncc2c1,3.66
10,COc1cc(C=O)c([N+](=O)[O-])cc1OC,11.8
11,CCCCn1ccc(N2CCC(c3ccccc3)CC2)c(Cl)c1=O,59.9
12,Cc1ccc2c(c1)C(=O)C1(O)CCN(c3ccccc3)C1=N2 (racemic),1.13
13,OCc1cc(C(O)CNCCCCCCOCCCCc2ccccc2)ccc1O (stereo not drawn),-5.85
14,Nc1ccc(C(=O)Oc2ccccc2)c(O)c1,108
15,CC(O)(C(=O)Nc1ccc(S(=O)(=O)c2ccccc2)cc1)C(F)(F)F (stereo not drawn),8.38
16,COc1ccc(-c2coc3cc(O)ccc3c2=O)cc1,99.6
17,O=[N+]([O-])c1ccc2c(c1)S(=O)(=O)C=C2,20.7
18,CSc1ccc(C(=O)/C=C/c2cc(C)c(OC(C)(C)C(=O)O)c(C)c2)cc1,-7.51
19,O=c1c(O)c(-c2ccc(O)c(O)c2)oc2cc(O)ccc12,97.4
20,CC(=O)/N=c1/sc(S(N)(=O)=O)nn1C,-2.26
21,CNC(=O)c1ccc2c(c1)NC(=O)/C2=C(\Nc1cccc(CN(C)C)c1)c1ccccc1,23.6
